# Measured values published in PubChem BioAssay AID1963320 (National Center for Advancing Translational Sciences (NCATS), 2024).
# The whole screen tested about 1,300 compounds, of which about 560 (43%) were called active. Another 39% or so got no clear call; they are omitted. Calls come from the whole dose curve; as a rule, active = well fitted inhibition curve with a large enough effect; inconclusive = small, poorly fitted or top-dose-only effect; inactive = flat fitted curve, though single readings scatter. The set was probably picked from earlier hits. These entries were drawn from the full list.
# Biological target: Luciferin 4-monooxygenase (Photinus pyralis) (UniProt P08659)
# Sequence (P08659 whole entry, looked up): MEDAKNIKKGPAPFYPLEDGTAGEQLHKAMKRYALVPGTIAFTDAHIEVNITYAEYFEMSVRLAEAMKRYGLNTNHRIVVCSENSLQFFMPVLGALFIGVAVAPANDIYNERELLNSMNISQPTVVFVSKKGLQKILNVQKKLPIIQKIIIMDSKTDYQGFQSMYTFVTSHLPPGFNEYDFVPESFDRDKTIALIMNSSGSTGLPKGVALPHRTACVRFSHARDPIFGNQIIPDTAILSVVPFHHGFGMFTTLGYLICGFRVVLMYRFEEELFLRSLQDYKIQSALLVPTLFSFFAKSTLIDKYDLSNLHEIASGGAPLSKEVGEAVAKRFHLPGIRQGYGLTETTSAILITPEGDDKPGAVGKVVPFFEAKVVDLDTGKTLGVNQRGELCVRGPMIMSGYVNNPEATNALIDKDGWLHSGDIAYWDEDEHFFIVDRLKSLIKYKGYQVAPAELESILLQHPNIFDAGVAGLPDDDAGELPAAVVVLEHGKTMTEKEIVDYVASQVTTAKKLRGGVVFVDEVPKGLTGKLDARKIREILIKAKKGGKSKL
# Experiment: Firefly luciferase (FLuc-C-HiBiT) enzymatic inhibition screen - Functional assay
# Details: purified FLuc-C-HiBiT enzyme, luciferin luminescence; series mostly up to 32.7 µM; activity change, negative = inhibition: at the top concentration
# From the text: PI: James Inglese Ph.D. National Center for Advancing Translational Sciences (NCATS), National Institute of Health (NIH), Maryland Discovery and optimization of novel protein-binding ligands underlies many of the methods and applications of biology, drug discovery, clinical diagnostics, and environmental toxicology. Assays for detecting the interaction of, for example, a molecule with a macromolecular target also referred to here as the target of interest (TOI) is dependent on a compatible output technology. Depending on the nature and knowledge surrounding the TOI, whether a receptor, enzyme, regulatory subunit or scaffold, or a sequence-defined nucleic acid folded into a complex tertiary structure, assay strategies can vary widely. Here we exploit ligand-biased changes in the structural dynamics of the target protein to control reporter alpha complementation allowing a non-competitive, non-functional, non-separation measure of ligand-target interaction. […] Secondly, we show the specificity and sensitivity of the SDR for the Abelson tyrosine kinase (ABL1) compared to the serine/threonine protein kinase A, using an enriched chemical library of 128 compounds selected, in part, for activity annotated with ABL1 kinase activity using the Pharos database (3). References: (1) A. S. Dixon et al., NanoLuc Complementation Reporter Optimized for Accurate Measurement of Protein Interactions in Cells. ACS Chem Biol 11, 400-408 (2016). […] Chemistry & Biology, 19, 1060 - 1072 (2012). (3) K. J. Kelleher et al., Pharos 2023: an integrated resource for the understudied human proteome. Nucleic Acids Res 51, D1405-D1416 (2023).
# 1. Reagent. Dispense 4 uL FLuc-C-HiBiT enzyme-buffer solution per well at a final enzyme concentration of 10 nM with or without 10 uM ATP into columns 2-48 of white, solid bottom medium bind 1536-well plates (Greiner Bio-One) by BioRaptr 2. Dispense respective buffer without enzyme at 4 uL/well in column 1 of assay plates. 2. Compounds. Library compounds and PTC124 control added at 23 nL per well, transfer by Pin Tool. 3. Incubation. Incubate enzyme and compounds at room temperature for >30 min, protect from light. 4a. Reagent. (Functional assay) Add 3 uL of D-luciferin substrate at final (KM) concentration of 10 uM/well of assay plates for FLuc enzymatic assay, in the presence of ATP. 5. Incubation. Incubate enzyme and substrate or detection reagent at room temperature for 5-10 min, protect from light. 6a. Detector. Functional assay measured using CCD-based camera (ViewLux) with settings as follows: Exposure, 10 sec; Gain, High; Speed, Slow; Binning, 2X. REFERENCES: Inglese J, Shamu CE and Guy RK, Reporting data from high throughput screening of small molecule libraries, Nature Chemical Biology, 2007, 3(8): 438-441. doi.org/10.1038/nchembio0807-438.
# % is set by controls: 0 for no effect and ±100 for the full control effect; potency is the fitted concentration of half-maximal effect.
# Note: nearly all actives have a fitted effect of over 70% in size.
SMILES,Potency,"activity change, negative = inhibition"
O=C(Nc1ccccc1)c1nc2c(o1)CCN(Cc1cccc(Cl)c1)CC2,10100 nM (active),
OCC1CCCN(c2ncnc3c2cnn3-c2ccccc2)C1 (configuration not stated),394 nM (active),
COc1ccccc1OC1(C(=O)O)CCN(c2ncnc3nc[nH]c23)CC1,,2.15% (inactive)
COc1ccc(C(=O)Nc2onc3c2CCCC3)cc1,1970 nM (active),
COc1cccc(-c2nc3ccc(-c4ccc5c(c4)OCO5)cc3o2)c1OC,2480 nM (active),
CCOC(=O)C1CCN(C(=O)c2cccc3c2CCN3C(=O)Nc2ccccc2)CC1,1760 nM (active),
O=C(Nc1nc2c(s1)CCCC2)c1ccccc1F,556 nM (active),
Cc1cccc(-c2cccc(NC(=O)C3CCCN(C(=O)CC(F)(F)F)C3)c2)c1 (configuration not stated),,-6.66% (inactive)
OCCN1CCN(c2nc(N3CCCCC3)c3cnn(-c4ccc(Cl)cc4)c3n2)CC1,,0.975% (inactive)
O=C(/C=C/c1ccccc1)Nc1cc(-c2nc3cc(Cl)ccc3o2)ccc1Cl,,-5.86% (inactive)
O=C([C@@H]1C[C@@H](O)[C@H](O)[C@@H]2NC(=S)N(c3ccc(OC(F)(F)F)cc3)[C@@H]21)N1CCCCC1,,-13% (inactive)
COc1ccc(-c2nc3ccccc3s2)cc1NC(=O)COc1ccccc1C,,-15.5% (inactive)
CN(CCc1cn[nH]c1)c1ccc(-c2nc(-c3ccccc3F)no2)cn1,3130 nM (active),
COc1ccc(-c2ncc3c(n2)OCCN(CC2CC2)C3=O)cc1,8050 nM (active),
CCNC(=O)C1C(c2cccc(NC(=O)c3ccc(OC)cc3)c2)OC(=O)N1Cc1ccc(C)cc1 (configuration not stated),3940 nM (active),
COc1ccc(CC(=O)Nc2ccc(-c3nc4ccccc4s3)c(C)c2)cc1,,-2.67% (inactive)
Oc1ccc(-c2nc(C3CC3)nc3c2CCN(Cc2cccc(F)c2)CC3)cc1,,-2.1% (inactive)
CCN(c1ncnc2c1cnn2-c1ccc(C)cc1)C1CCCCC1,881 nM (active),
Cc1c(NC(=O)C(C)(C)C)cccc1-c1nc2ccccc2s1,5560 nM (active),

SMILES,Potency,"activity change, negative = inhibition"
O=C(NCc1ccccc1)C1CCN(C(=O)c2ncn3c2COC(c2ccccc2)C3)CC1 (configuration not stated),2210 nM (active),
Cc1cc(C)n(CCC(=O)N2CCC(Cc3noc(C4CC4)n3)C2)n1 (configuration not stated),,4.01% (inactive)
CCC(CC)c1nn2cc(-c3ccccc3)nc2s1,881 nM (active),
O=C(NCc1ccc(F)c(Cl)c1)C1CCN(C(=O)c2ncn3c2COC(c2ccccc2)C3)CC1 (configuration not stated),3510 nM (active),
Cc1nn(-c2ccc(C(C)C)cc2)c(C)c1[C@@H]1C=C[C@@H](NC(=O)CC2(CC(=O)O)CCCC2)C1,,-6.39% (inactive)
Cc1ccc(C(=O)Nc2ccc(-c3nc4ccccc4s3)c(O)c2)cc1,,4.13% (inactive)
Cc1cccc(C(=O)Nc2ccc(-c3nc4ccccc4s3)c(C)c2)c1,9890 nM (active),
CC(C)C(=O)Nc1cc(-c2nc3ccccc3s2)ccc1Cl,,3.21% (inactive)
Cc1ccc(Cl)cc1-n1ncc2c(N3CCC(C(N)=O)CC3)ncnc21,,0.685% (inactive)
CC(=O)Nc1ccc(NC(=O)CCCc2nc(-c3ccc(C(C)(C)C)cc3)no2)cc1,4950 nM (active),
O=C(NCC1CC1)C1CCN(C(=O)c2ncn3c2COC(c2ccccc2)C3)CC1 (configuration not stated),7000 nM (active),
Fc1ccc(Nc2nc(-c3ccccc3F)no2)cc1,9890 nM (active),
COc1ccc(C)cc1NC(=O)Nc1cccc(-c2ccc(N3CCCCC3)nn2)c1,1110 nM (active),
Cc1ccc(-c2nc(C(=O)N3CCN(c4ccccn4)CC3)no2)cc1,7850 nM (active),
O=C(CSc1ccc(F)cc1)Nc1ccccc1-c1nc2ccccc2s1,,-5.95% (inactive)
CN1CCN(C[C@@H]2CN(C(=O)CCCc3ccccc3)C[C@@H]2CO)CC1,,1.79% (inactive)
CC(=O)NC1(C)CN(Cc2ccc(-c3ccc4c(ccn4C)c3)s2)C1,2860 nM (active),
Cc1ccc(CSc2nc3cccnc3n2Cc2ccc(C(=O)NC3CC3)cc2)cc1,394 nM (active),
